Test results from PubChem BioAssay.
Unmarked numbers belong to inactive results. For part of these data: Measured potencies and affinities stand elsewhere. Activity calls are given as the source filed them. Unless noted, the rule behind the calls is not given here.

Legend:
[1] = antimalarial activity against Dd2 strain (AID 2302;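 active = growth inhibition above 50% at the single 2 µM test dose, taken to imply half-maximal potency below 2 µM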;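 note: 0% = DMSO untreated growth and 100% = chloroquine plus artemisinin killed control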); settings: P. falciparum Dd2 in RBCs, LDH growth readout, 72 h; at 2 µM; hits give high values
[2] = human hepatoma cell viability loss – ATP luminescence, cytotoxicity control for P. falciparum antimalarial project, primary screen (AID 2303;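 active = inhibition above 50%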;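 note: 0% = DMSO wells and 100% = digitonin-killed cells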); settings: HepG2 viability, 24-48 h, at 10 µM, hits give high values
[3] = target: L-lactate dehydrogenase (Plasmodium falciparum (isolate CDC / Honduras)) (UniProt Q27743); assay: PfLDH activity inhibition – cell lysate, 3D7 strain, counter-screen for P. falciparum growth inhibition project (AID 2304);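 note: 0% = vehicle and 100% = reference inhibitor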; settings: P. falciparum 3D7 crude extract, LDH APAD/NBT absorbance; at 2 µM; hits give high values
Chain of L-lactate dehydrogenase (Plasmodium falciparum (isolate CDC / Honduras)) (Q27743 whole entry, looked up): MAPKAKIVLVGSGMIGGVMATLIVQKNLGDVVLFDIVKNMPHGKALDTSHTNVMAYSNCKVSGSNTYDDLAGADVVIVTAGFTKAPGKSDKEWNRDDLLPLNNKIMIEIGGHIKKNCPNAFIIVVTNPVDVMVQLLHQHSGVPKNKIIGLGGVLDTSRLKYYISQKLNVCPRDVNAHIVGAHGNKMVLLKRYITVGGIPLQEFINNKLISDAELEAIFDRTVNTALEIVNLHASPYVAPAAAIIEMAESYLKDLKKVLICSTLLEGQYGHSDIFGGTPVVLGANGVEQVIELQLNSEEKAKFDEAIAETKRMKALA

[4] = inhibition of 3D7 malaria parasite growth – strain 3D7 (AID 2306);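 note: 0% = DMSO wells and 100% = chloroquine plus artemisinin control wells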; settings: P. falciparum 3D7 erythrocytic growth, LDH absorbance, 72 h; at 2 µM; hits give high values
[5] = target: Calcium-dependent protein kinase 1 (Plasmodium falciparum (isolate 3D7)) (UniProt P62344); assay: PfCDPK1 kinase inhibitors, biochemical, TCAMS library (AID 1159585; cut-off not given, nearly all actives have IC50 up to about 0.98 µM;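 note: inhibitors leave more ATP so luminescence rises with inhibition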); settings: recombinant PfCDPK1, Kinase-Glo ATP depletion luminescence
Chain of Calcium-dependent protein kinase 1 (Plasmodium falciparum (isolate 3D7)) (P62344 whole entry, looked up): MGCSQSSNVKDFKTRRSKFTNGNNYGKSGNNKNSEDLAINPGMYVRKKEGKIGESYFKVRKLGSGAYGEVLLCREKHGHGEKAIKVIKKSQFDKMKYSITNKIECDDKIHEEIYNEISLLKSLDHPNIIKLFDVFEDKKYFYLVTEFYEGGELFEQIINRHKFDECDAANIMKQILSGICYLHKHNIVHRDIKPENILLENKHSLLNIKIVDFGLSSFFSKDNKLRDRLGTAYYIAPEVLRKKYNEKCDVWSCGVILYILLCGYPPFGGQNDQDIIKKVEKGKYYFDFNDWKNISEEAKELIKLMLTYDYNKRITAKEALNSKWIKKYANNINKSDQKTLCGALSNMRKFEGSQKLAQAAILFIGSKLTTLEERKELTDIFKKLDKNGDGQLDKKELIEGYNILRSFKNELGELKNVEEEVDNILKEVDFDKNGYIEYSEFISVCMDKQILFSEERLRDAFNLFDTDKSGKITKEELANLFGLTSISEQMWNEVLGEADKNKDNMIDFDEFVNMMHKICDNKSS

[6] = target: Plasmodium falciparum protein kinase 6 (PK6, PF3D7_1337100) (UniProt Q8IDW1); assay: PfPK6 kinase inhibitors, biochemical, TCAMS library (AID 1159586); settings: recombinant PfPK6, Kinase-Glo ATP depletion luminescence
Chain of Plasmodium falciparum protein kinase 6 (PK6, PF3D7_1337100) (Q8IDW1 1-305): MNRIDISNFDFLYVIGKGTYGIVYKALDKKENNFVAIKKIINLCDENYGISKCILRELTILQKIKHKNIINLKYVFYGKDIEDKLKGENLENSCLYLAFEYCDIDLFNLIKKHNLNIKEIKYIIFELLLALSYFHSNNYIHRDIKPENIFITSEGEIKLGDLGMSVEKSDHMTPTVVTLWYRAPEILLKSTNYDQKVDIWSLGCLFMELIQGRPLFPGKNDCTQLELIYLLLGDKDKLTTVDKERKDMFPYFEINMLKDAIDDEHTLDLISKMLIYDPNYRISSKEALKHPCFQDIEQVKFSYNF

[7] = target: Protein kinase 7 (PK7), Plasmodium falciparum 3D7 (PF3D7_0213400) (UniProt Q7YTF7); assay: inhibition of Plasmodium PK7 catalytic activity – biochemical, TCAMS antimalarial set, Kinase-Glo luminescence (AID 1159587); settings: recombinant PfPK7, Kinase-Glo ATP depletion luminescence
Chain of Protein kinase 7 (PK7), Plasmodium falciparum 3D7 (PF3D7_0213400) (Q7YTF7 1-343): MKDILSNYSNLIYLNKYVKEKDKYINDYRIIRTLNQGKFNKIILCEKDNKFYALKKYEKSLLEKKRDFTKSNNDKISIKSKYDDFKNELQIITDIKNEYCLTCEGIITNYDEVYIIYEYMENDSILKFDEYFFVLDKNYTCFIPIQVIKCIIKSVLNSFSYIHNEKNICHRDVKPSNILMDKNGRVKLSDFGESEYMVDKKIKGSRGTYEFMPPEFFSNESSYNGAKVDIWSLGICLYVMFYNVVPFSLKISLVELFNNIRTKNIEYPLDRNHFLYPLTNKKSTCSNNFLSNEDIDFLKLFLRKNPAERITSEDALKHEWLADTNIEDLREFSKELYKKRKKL

[8] = target: Calcium-dependent protein kinase 4 (Plasmodium falciparum (isolate 3D7)) (UniProt Q8IBS5); assay: PfCDPK4 kinase inhibitors, biochemical, TCAMS library (AID 1159588; cut-off not given, nearly all actives have IC50 up to about 0.91 µM); settings: recombinant PfCDPK4, Kinase-Glo ATP depletion luminescence
Chain of Calcium-dependent protein kinase 4 (Plasmodium falciparum (isolate 3D7)) (Q8IBS5 whole entry, looked up): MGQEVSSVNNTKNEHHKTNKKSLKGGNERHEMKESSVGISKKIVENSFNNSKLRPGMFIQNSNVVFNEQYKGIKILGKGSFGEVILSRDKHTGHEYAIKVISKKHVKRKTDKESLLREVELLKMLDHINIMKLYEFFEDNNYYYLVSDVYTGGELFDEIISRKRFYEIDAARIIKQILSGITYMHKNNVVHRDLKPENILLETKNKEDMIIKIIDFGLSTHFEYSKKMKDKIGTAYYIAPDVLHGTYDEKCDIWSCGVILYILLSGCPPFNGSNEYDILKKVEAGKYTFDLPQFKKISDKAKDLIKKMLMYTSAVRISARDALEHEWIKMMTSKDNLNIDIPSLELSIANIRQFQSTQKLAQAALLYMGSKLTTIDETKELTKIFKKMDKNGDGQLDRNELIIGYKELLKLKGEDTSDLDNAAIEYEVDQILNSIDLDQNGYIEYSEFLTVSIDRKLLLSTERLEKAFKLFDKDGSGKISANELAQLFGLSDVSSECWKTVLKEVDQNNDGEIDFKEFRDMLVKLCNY

Compound | growth inhibition [1] | inhibition [2] | inhibition [3] | growth inhibition [4] | outcome [5] | outcome [6] | outcome [7] | outcome [8]
Cn1cnc(CCNC(=O)c2cccc(-c3ccc(-c4nc5ccc(F)cc5[nH]4)cc3)c2)c1 | 5% | 26% | 4% | 88% (active) | inactive | inactive | inactive | inactive
c1ccc(CCNCc2cccc(-c3ccccc3CNCc3ccc4c(c3)OCO4)c2)nc1 | 80% (active) | 41% | -2% | 90% (active) | inactive | inactive | inactive | inactive
CN(C)c1cc(NC(=O)Nc2ccccc2)c2ccccc2n1 | 98% (active) | 11% | -5% | 101% (active) | inactive | inactive | inactive | inactive
COc1ccc2nccc([C@@H](O)CN3CCC(NC(=O)/C=C/c4ccnc5ccccc45)CC3)c2c1 | 12% | 19% | -1% | 91% (active) | inactive | inactive | inactive | inactive
COc1ccc2ccccc2c1CCCCN1CCN(CC(c2ccc(F)cc2)N2CCN(C(C)C)CC2)CC1 (configuration not stated) | 83% (active) | 92% (active) | 2% | 100% (active) | inactive | inactive | inactive | inactive
O=C(NCCCc1ccccc1)c1ccc(O)c(-c2cc(Cl)cc(Cl)c2)c1 | 98% (active) | -1% | -3% | 99% (active) | inactive | inactive | inactive | inactive
C=CCOc1ccc(C(=O)Nc2nonc2-c2ccc(OC)c(OC)c2)cc1 | 91% (active) | 2% | -5% | 100% (active) | inactive | inactive | inactive | inactive
Oc1ccc(-c2cc(-c3ccc(O)cc3)nc(-c3ccccc3)n2)cc1 | 97% (active) | 0% | -1% | 96% (active) | inactive | inactive | inactive | inactive
CS(=O)(=O)c1ccc(CCNCc2ccc(-c3ccc(CN(C(=O)C4CC(=O)c5ccccc54)C4Cc5ccccc5C4)cc3)nc2)cc1 (configuration not stated) | 21% | 5% | -7% | 90% (active) | inactive | inactive | inactive | inactive
NC(=O)c1cc2nc(NC3CCC3)nc(Nc3cccc4[nH]ncc34)c2[nH]1 | 62% (active) | 9% | 4% | 100% (active) | inactive | inactive | inactive | inactive
Fc1ccc2nc(-c3ccc(-c4ccc(CNCC5CCCO5)cc4)s3)[nH]c2c1 (configuration not stated) | 99% (active) | 30% | -2% | 100% (active) | inactive | inactive | inactive | inactive
CN1CCC(NCc2cccc(-c3cnc(NCc4ccccc4)nc3)c2)CC1 | 67% (active) | 12% | 4% | 102% (active) | inactive | inactive | inactive | inactive
COc1ccccc1CCNc1nc(C)cc(N[C@@H](Cc2ccccc2)C(=O)NCc2cccc(F)c2)n1 | 86% (active) | 31% | -2% | 99% (active) | inactive | inactive | inactive | inactive
CCOCCCNc1ncc(-c2ccsc2)c(-c2nc(C)cs2)n1 | 83% (active) | 0% | 1% | 89% (active) | inactive | inactive | inactive | inactive
Cc1ccc(-n2c(=O)c3c(n4c(SC(C)C)nnc24)-c2ccccc2CC32CCCCC2)cc1 | 88% (active) | 8% | 0% | 95% (active) | inactive | inactive | inactive | inactive
Cc1cccc2[nH]c(-c3ccc(-c4cccc(C(=O)N5CCCCC5C(C)O)c4)s3)nc12 (configuration not stated) | 53% (active) | 27% | -1% | 101% (active) | inactive | inactive | inactive | inactive
Nc1c2c(nc3ccc(Oc4ccc(Cl)cc4)cc13)CCCC2 | 65% (active) | 42% | -8% | 100% (active) | inactive | inactive | inactive | inactive
N#Cc1ccc(NC(=NC2Cc3ccccc3C2)Nc2cccc(Cl)c2Cl)c(O)c1 | 77% (active) | 15% | -10% | 94% (active) | inactive | inactive | inactive | inactive
COc1ccc2nccc([C@@H](O)CN3CCC(NCc4cc5c(Cl)cccc5[nH]4)CC3)c2c1 | 74% (active) | 40% | 1% | 101% (active) | inactive | inactive | inactive | inactive
FC(F)(F)c1ccc(-c2cncc(-c3ccc(C(F)(F)F)cc3)n2)cc1 | 97% (active) | 9% | -7% | 98% (active) | inactive | inactive | inactive | inactive

Compound | growth inhibition [1] | inhibition [2] | inhibition [3] | growth inhibition [4] | outcome [5] | outcome [6] | outcome [7] | outcome [8]
FC(F)(F)c1ccc(NC(=S)N2CCC(CCN3CCC(c4c[nH]c5ccccc45)CC3)CC2)cc1 | 37% | 44% | 0% | 98% (active) | inactive | inactive | inactive | inactive
O=C(C=Cc1ccc(-c2nc3ccccc3[nH]2)cc1)NC1CCN(Cc2ccccc2)CC1 | 88% (active) | 15% | 3% | 99% (active) | inactive | inactive | inactive | inactive
CCC(C)NCc1c(O)ccc2c(CNC(C)CC)c(O)ccc12 (configuration not stated) | 31% | 14% | 2% | 100% (active) | inactive | inactive | inactive | inactive
N#Cc1cccc(NC(=O)Nc2cccc(-c3cccc(-c4nc5ccc(F)cc5[nH]4)c3)c2)c1 | 66% (active) | 60% (active) | 0% | 102% (active) | inactive | inactive | inactive | inactive
O=C(O)c1cc(C(F)(F)F)co1 | 19% | -4% | 1% | 96% (active) | inactive | inactive | inactive | inactive
NC(=NCCCc1ccccc1)c1cccc(C(N)=NCCCc2ccccc2)n1 | -1% | 44% | -6% | 98% (active) | inactive | inactive | inactive | inactive
CC(C)CCNCc1ccc(OCc2cccc(C(=O)Nc3ccccc3)c2)c(I)c1 | 59% (active) | 25% | 0% | 100% (active) | inactive | inactive | inactive | inactive
O=C(NCCc1ccccc1)N(Cc1ccccc1-c1ccc(CNC2CCCC2)cc1)C1CCN(Cc2ccccc2)CC1 | 95% (active) | 96% (active) | 1% | 96% (active) | inactive | inactive | inactive | inactive
Cc1sc(CNCCCNc2cc(=O)c3ccccc3[nH]2)c(C(F)(F)F)c1C | 70% (active) | -12% | 1% | 99% (active) | inactive | inactive | inactive | inactive
Oc1ccc2[nH]c(-c3cccc(F)c3)nc2c1CN1CCCC1 | 47% | 0% | 5% | 100% (active) | inactive | inactive | inactive | inactive
COc1cc(C2CCN(CCCCNC(=O)c3ccc(NC(=O)c4cc(C(F)(F)F)cc(C(F)(F)F)c4)cc3)CC2)ccc1OC(C)C | 100% (active) | 21% | 4% | 100% (active) | inactive | inactive | inactive | inactive
COc1cc2nc(C)nc(Nc3ccc(Cc4ccccc4)cc3)c2cc1OC | 99% (active) | 16% | -1% | 101% (active) | inactive | inactive | inactive | inactive
Cc1cc(N[C@@H](Cc2ccccc2)C(=O)NCCOc2ccccc2)nc(NCc2ccccc2C)n1 | 80% (active) | 32% | -3% | 100% (active) | inactive | inactive | inactive | inactive
O=C(NCCCCCN1CCC(c2c[nH]c3ccccc23)CC1)c1ccc(-c2ccccc2)nc1 | 13% | 43% | 1% | 87% (active) | inactive | inactive | inactive | inactive
O=C(/C=C/c1ccc(Cl)c(Cl)c1)NCCCCCN1CCC(C(=O)Nc2ccc(F)c(Cl)c2)CC1 | -3% | 25% | 2% | 100% (active) | inactive | inactive | inactive | inactive
O=c1cc(NCCCNCc2sc(Br)nc2Br)[nH]c2ccccc12 | 44% | 1% | -2% | 92% (active) | inactive | inactive | inactive | inactive
Cc1cnc(C(=O)Nc2cccc(-c3ccc(-c4nc5ccc(F)cc5[nH]4)cc3)c2)cn1 | 13% | 19% | -2% | 102% (active) | inactive | inactive | inactive | inactive
NC1CCCN(Cc2ccc(-c3cccc(-c4nc5ccc(F)cc5[nH]4)c3)cc2)C1 (configuration not stated) | 75% (active) | 54% (active) | 1% | 100% (active) | inactive | inactive | inactive | inactive
Cn1nc(-c2cccc(CNCCc3cccs3)c2)c2cnc(NC3CCCC3)nc21 | -1% | 8% | -1% | 97% (active) | inactive | inactive | inactive | inactive
